From PubChem BioAssay
TLR4-MyD88 inh: blocks binding of human TLR4 to MyD88; 0.06% of 16,000 active; O00206; inhibition, % at 10 µM; Cell-based TLR4-MyD88 binding inhibition assay; in the data active = inhibition above about 45%
NOTCH ag: activates NOTCH signaling in reporter cells | 0.4% of 15,000 active | NOTCH signaling luciferase reporter cells, luminescence | activation, % at 2.5 µM; in the data active = activation above about 2.2%
luminol inh ctr: luminol signal inhibition, Nox1 inhibitor counter-screen; inhibition, % at 6.7 µM; AID 1823; 0.4% of 16,000 active; HRP/luminol/H2O2 chemiluminescence counterscreen; also: reference of the scale not given here
PME-1 Maybridge: PME-1 (human) inhibition, Maybridge primary screen; Q9Y570; recombinant PME-1, FP-Rh probe fluorescence polarization; inhibition, % at 9 µM; 0.5% of 16,000 active; AID 2291; in the data active = inhibition above about 30%
Nox1 inhibitor: human Nox1 inhibition | Q9Y5S8 | HT29 cells, luminol chemiluminescence ROS | inhibition, % at 6.7 µM | 0.81% of 16,000 active | AID 1792
Target sequence (Q9Y5S8 whole entry, looked up): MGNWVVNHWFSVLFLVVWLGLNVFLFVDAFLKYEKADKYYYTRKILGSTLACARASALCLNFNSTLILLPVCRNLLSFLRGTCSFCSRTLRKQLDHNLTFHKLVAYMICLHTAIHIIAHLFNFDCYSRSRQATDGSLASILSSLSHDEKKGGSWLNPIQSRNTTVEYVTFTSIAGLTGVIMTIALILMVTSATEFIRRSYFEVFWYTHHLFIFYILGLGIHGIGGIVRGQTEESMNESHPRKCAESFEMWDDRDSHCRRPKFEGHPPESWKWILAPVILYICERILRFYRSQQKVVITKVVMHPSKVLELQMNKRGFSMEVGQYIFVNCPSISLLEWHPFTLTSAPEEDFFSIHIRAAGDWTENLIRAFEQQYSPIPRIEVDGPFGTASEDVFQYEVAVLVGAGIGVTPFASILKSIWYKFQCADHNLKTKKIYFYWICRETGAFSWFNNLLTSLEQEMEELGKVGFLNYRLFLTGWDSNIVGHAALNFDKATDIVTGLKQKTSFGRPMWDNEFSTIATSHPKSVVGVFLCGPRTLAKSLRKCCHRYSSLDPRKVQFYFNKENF
KOR antag MB: antagonists of human kappa opioid receptor OPRK1, Maybridge library; 0.4% of 16,000 active; AID 652031; P41145; OPRK1 cells, antagonist mode, fluorescence readout; inhibition, % at 9 µM; in the data active = inhibition above about 50%
Active calls of the source: *. Rows were chosen to be rich in hits. Some 2.3% of all compounds tested hit in one or more screens of this group. Rule as the data show it, unless noted: active = inhibition above about 75%; inactive = the rest.

Results for CSc1cccc(N/C(=N\S(=O)(=O)c2ccccc2)NN)c1 ?
TLR4-MyD88 inh: -4.7; NOTCH ag: -0.7; luminol inh ctr: 8.1; PME-1 Maybridge: 43.4*; Nox1 inhibitor: -50.4; KOR antag MB: -7.1

How did O=[N+]([O-])c1c(Sc2ccccn2)sc(Sc2ccccn2)c1[N+](=O)[O-] do in these assays?
TLR4-MyD88 inh: -13.9; NOTCH ag: -1.3; luminol inh ctr: -0.8; PME-1 Maybridge: 5.3; Nox1 inhibitor: 8.6; KOR antag MB: 3.7

How did Clc1ccc(COc2ccc(-c3noc(C4CC4)n3)cc2)cc1 do in these assays?
TLR4-MyD88 inh: 0.3; NOTCH ag: -0.4; luminol inh ctr: 3.2; PME-1 Maybridge: -5.5; Nox1 inhibitor: -19.8; KOR antag MB: 0.3

Results for CCOC(=O)C(NCCc1ccc(OC)c(OC)c1)(NC(=O)c1ccco1)C(F)(F)F (stereo not given) ?
TLR4-MyD88 inh: 2.2; NOTCH ag: -1.4; luminol inh ctr: 3.2; PME-1 Maybridge: -3.9; Nox1 inhibitor: -28.9; KOR antag MB: -4.8

Results for Cc1ccc(OS(=O)(=O)c2c(Cl)sc(Cl)c2Br)c([N+](=O)[O-])n1 ?
TLR4-MyD88 inh: -6.0; NOTCH ag: -0.7; luminol inh ctr: -3.5; PME-1 Maybridge: 40.2*; Nox1 inhibitor: 11.7; KOR antag MB: 11.3

What do the screens show for `N#CCc1ccc(Oc2c(Cl)cncc2Cl)cc1`?
TLR4-MyD88 inh: -2.9; NOTCH ag: 0.1; luminol inh ctr: -7.2; PME-1 Maybridge: 4.7; Nox1 inhibitor: 9.5; KOR antag MB: 25.4

Results for Cc1cccc(NNC(=O)C2CCC2)c1 ?
TLR4-MyD88 inh: 4.2; NOTCH ag: -0.9; luminol inh ctr: 101.0*; PME-1 Maybridge: -2.4; Nox1 inhibitor: 28.4; KOR antag MB: 13.6

Results for COc1cc(C(=O)Oc2c(Cl)cc(Cl)cc2/C=N/NC(N)=S)cc(OC)c1OC ?
TLR4-MyD88 inh: 0.8; NOTCH ag: -0.7; luminol inh ctr: 2.1; PME-1 Maybridge: 33.7*; Nox1 inhibitor: -47.7; KOR antag MB: 7.5

Results for O=[N+]([O-])c1ccc(S(=O)(=O)c2cc(Cl)ccc2Cl)[n+]([O-])c1 ?
TLR4-MyD88 inh: 3.4; NOTCH ag: 3.6*; luminol inh ctr: -1.9; PME-1 Maybridge: 3.8; Nox1 inhibitor: -57.9; KOR antag MB: 6.2

What do the screens show for `O=[N+]([O-])c1ccc(Sc2nc3ccccc3[nH]2)c(Cl)c1`?
TLR4-MyD88 inh: 2.7; NOTCH ag: -0.6; luminol inh ctr: -7.7; PME-1 Maybridge: -19.4; Nox1 inhibitor: 19.3; KOR antag MB: 11.0

Results for O=[N+]([O-])c1ccc(-c2cc3cc(Cl)ccc3o2)cc1 ?
TLR4-MyD88 inh: 7.0; NOTCH ag: -0.4; luminol inh ctr: -4.4; PME-1 Maybridge: 6.2; Nox1 inhibitor: 0.0; KOR antag MB: 4.6

What do the screens show for `CCN(CC)c1ccc(NC(=O)C2CCCCC2)c(N(CC)CC)n1`?
TLR4-MyD88 inh: 6.1; NOTCH ag: -0.1; luminol inh ctr: 5.3; PME-1 Maybridge: 1.9; Nox1 inhibitor: 75.0*; KOR antag MB: -8.0

Results for Nc1nc2ccccc2c(=O)[nH]1 ?
TLR4-MyD88 inh: -0.4; NOTCH ag: 0.2; luminol inh ctr: -0.1; PME-1 Maybridge: 0.8; Nox1 inhibitor: 0.8; KOR antag MB: 11.2

What do the screens show for `O=C1CNC(=S)N1Cc1ccccc1Cl`?
TLR4-MyD88 inh: -7.2; NOTCH ag: 2.5*; luminol inh ctr: 23.9; PME-1 Maybridge: -1.3; Nox1 inhibitor: -41.8; KOR antag MB: -11.3

Results for O=C(NCCCN=Cc1ccccc1O)c1c(F)cccc1F ?
TLR4-MyD88 inh: 1.3; NOTCH ag: 0.1; luminol inh ctr: 1.7; PME-1 Maybridge: -3.2; Nox1 inhibitor: -14.9; KOR antag MB: 5.4

Results for Cc1noc(/C=C/c2ccco2)c1[N+](=O)[O-] ?
TLR4-MyD88 inh: -0.3; NOTCH ag: 1.7; luminol inh ctr: 0.7; PME-1 Maybridge: 4.8; Nox1 inhibitor: -31.6; KOR antag MB: 16.8

Results for Cc1cc(NC(=O)CSc2n[nH]c(=O)n2-c2ccc3c(c2)OCCO3)n(-c2ccccc2)n1 ?
TLR4-MyD88 inh: -5.8; NOTCH ag: 2.2*; luminol inh ctr: -3.2; PME-1 Maybridge: 2.1; Nox1 inhibitor: -15.8; KOR antag MB: -0.1

Results for CCN(CC)c1ccc(NS(=O)(=O)c2ccc(F)cc2)cc1 ?
TLR4-MyD88 inh: -7.3; NOTCH ag: -0.5; luminol inh ctr: 23.1; PME-1 Maybridge: -1.3; Nox1 inhibitor: 101.9*; KOR antag MB: -11.8

How did Cc1onc(-c2ccccc2)c1C(=O)NNc1c(Cl)cccc1Cl do in these assays?
TLR4-MyD88 inh: -6.6; NOTCH ag: 1.7; luminol inh ctr: 14.4; PME-1 Maybridge: 4.6; Nox1 inhibitor: -39.5; KOR antag MB: -24.5

Results for CC(C)[C@@H](N)C(O)(c1ccccc1)c1ccccc1 ?
TLR4-MyD88 inh: -0.3; NOTCH ag: -0.2; luminol inh ctr: -0.5; PME-1 Maybridge: 1.8; Nox1 inhibitor: -81.2; KOR antag MB: -24.4

How did Cc1ccc(OC(=O)c2sc3ccccc3c2Cl)c([N+](=O)[O-])n1 do in these assays?
TLR4-MyD88 inh: -7.1; NOTCH ag: -0.1; luminol inh ctr: -4.3; PME-1 Maybridge: 3.7; Nox1 inhibitor: -15.2; KOR antag MB: -12.6

How did Clc1ccc(-c2ccon2)c(Cl)c1 do in these assays?
TLR4-MyD88 inh: 3.5; NOTCH ag: -0.3; luminol inh ctr: -1.0; PME-1 Maybridge: -2.5; Nox1 inhibitor: -27.6; KOR antag MB: -2.0

What do the screens show for `CC(C)C(=O)NNc1nc2c(c(=O)n(C)c(=O)n2C)n1Cc1ccc(Cl)cc1`?
TLR4-MyD88 inh: -2.6; NOTCH ag: -0.1; luminol inh ctr: 4.5; PME-1 Maybridge: -0.8; Nox1 inhibitor: 100.0*; KOR antag MB: -9.4

What do the screens show for `CSC1=NS(=O)(=O)c2c(C)nn(C)c2S1`?
TLR4-MyD88 inh: -5.3; NOTCH ag: 0.1; luminol inh ctr: 21.2; PME-1 Maybridge: 6.4; Nox1 inhibitor: 88.9*; KOR antag MB: 20.8

Results for O=C(N/C(=C\c1ccc(-c2ccc([N+](=O)[O-])cc2)o1)c1nc2ccccc2[nH]1)c1ccccc1 ?
TLR4-MyD88 inh: 49.9*; NOTCH ag: -0.7; luminol inh ctr: 13.8; PME-1 Maybridge: -10.3; Nox1 inhibitor: -34.0; KOR antag MB: 112.8*

What do the screens show for `O=[N+]([O-])c1cc(C(F)(F)F)cc([N+](=O)[O-])c1Sc1ncc2ccccn12`?
TLR4-MyD88 inh: 2.4; luminol inh ctr: 1.0; PME-1 Maybridge: 2.0; Nox1 inhibitor: 102.3*; KOR antag MB: 10.8

What do the screens show for `N#CCCN(Cc1ccco1)S(=O)(=O)c1cccc2nonc12`?
TLR4-MyD88 inh: -17.8; NOTCH ag: 0.0; luminol inh ctr: -6.2; PME-1 Maybridge: 8.1; Nox1 inhibitor: 21.3; KOR antag MB: 0.9

How did O=C1CNC(=S)N1Cc1ccccn1 do in these assays?
TLR4-MyD88 inh: 5.2; NOTCH ag: 0.2; luminol inh ctr: 20.6; PME-1 Maybridge: 5.3; Nox1 inhibitor: -22.9; KOR antag MB: 6.6

How did O=C(Nc1ccc(F)c(F)c1)C1CCC1 do in these assays?
TLR4-MyD88 inh: 0.5; NOTCH ag: -0.5; luminol inh ctr: -0.1; PME-1 Maybridge: -1.0; Nox1 inhibitor: -8.6; KOR antag MB: -0.8

How did Cc1ccc(S(=O)(=O)Nc2ccc(F)cc2F)cc1 do in these assays?
TLR4-MyD88 inh: 11.7; NOTCH ag: -0.2; luminol inh ctr: 1.9; PME-1 Maybridge: -2.5; Nox1 inhibitor: -109.2; KOR antag MB: 7.6
